Most compounds without a hit are left out; they make up all but 2.7% or so of the library.
PfG6PD inh: PfG6PD (Plasmodium falciparum) enzyme inhibition; inhibition, % at 20 µM; PfGluPho enzyme, NADPH resazurin-diaphorase fluorescence; 350,000 compounds, 0.78% hits;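 active = inhibition reaching at least a set limit at 20 µM in the primary screen, cut at about 59% in these data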
KLK7 zymogen act: activators of human kallikrein-7 zymogen. 370,000 compounds, 0.9% hits. P49862. purified proKLK7, EDANS-DABCYL substrate fluorescence; 100% is mature enzyme control, 0% vehicle. activation, % at 7 µM;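 active = activation above the mean of all tested compounds plus 3 SD, computed per campaign excluding outliers beyond control limits, cut at about 13% in these data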
Neddylation inh: cullin neddylation inhibition. P61081+Q13564. TR-FRET cullin neddylation, biochemical. calls only at 25 µM. 360,000 compounds, 0.58% hits; in the data active = inhibition above about 36%
Target sequence (P61081 whole entry, looked up): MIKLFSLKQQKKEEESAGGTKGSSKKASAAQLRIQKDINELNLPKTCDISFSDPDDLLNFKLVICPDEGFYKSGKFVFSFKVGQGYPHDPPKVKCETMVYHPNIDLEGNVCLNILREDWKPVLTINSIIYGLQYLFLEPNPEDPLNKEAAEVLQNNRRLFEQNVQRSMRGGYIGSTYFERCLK
Target sequence (Q13564 whole entry, looked up): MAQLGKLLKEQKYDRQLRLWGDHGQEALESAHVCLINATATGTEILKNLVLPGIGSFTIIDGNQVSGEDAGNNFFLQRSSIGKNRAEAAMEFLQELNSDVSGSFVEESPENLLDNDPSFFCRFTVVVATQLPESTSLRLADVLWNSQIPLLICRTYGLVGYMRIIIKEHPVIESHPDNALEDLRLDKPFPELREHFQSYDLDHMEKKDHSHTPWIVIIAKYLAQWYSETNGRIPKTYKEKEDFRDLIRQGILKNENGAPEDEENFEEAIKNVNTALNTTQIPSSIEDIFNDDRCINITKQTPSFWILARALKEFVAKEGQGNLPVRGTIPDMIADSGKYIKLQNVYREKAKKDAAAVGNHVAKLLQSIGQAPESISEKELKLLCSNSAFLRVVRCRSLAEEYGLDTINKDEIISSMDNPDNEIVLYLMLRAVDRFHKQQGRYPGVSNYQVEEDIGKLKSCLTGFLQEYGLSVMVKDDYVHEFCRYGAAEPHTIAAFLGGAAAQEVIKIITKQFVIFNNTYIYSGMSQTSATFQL
FAS-TE inh: inhibitors of human fatty acid synthase thioesterase domain; P49327; recombinant FAS-TE, OMFH fluorogenic substrate, fluorescence endpoint; inhibition, % at 15 µM; 360,000 compounds, 0.67% hits; AID 602261;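 active = compounds whose normalised, plate-corrected inhibition of enzyme fluorescence in the single-dose primary screen is 50% or more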
PfGluPho conf: PfG6PD inhibition, single-dose confirmed; recombinant PfGluPho, NADPH-diaphorase-resazurin fluorescence; inhibition, % at 20 µM; shares compounds with PfG6PD inh; 2,400 compounds, 34% hits;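 active = inhibition of at least 50% at 20 µM in any single replicate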
Diaph ctr 10uM: inhibits diaphorase or oxidizes, flagging false PfG6PD hits; shares compounds with PfG6PD inh; diaphorase-coupled resazurin reduction, fluorescence, NADPH 10 uM; inhibition, % at 20 µM; 820 compounds, 39% hits; AID 504862;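 active = average inhibition reaching 50% or more with the compound at 20 µM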;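 also: resorufin red fluorescence formed as diaphorase reduces resazurin using NADPH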
Diaphorase 30uM: counter-screen for P. falciparum G6PD inhibitors: diaphorase inhibitors, oxidizers; shares compounds with PfG6PD inh; Diaphorase/resazurin coupled assay, resorufin fluorescence, 30 uM NADPH; 820 compounds, 29% hits; inhibition, % at 20 µM;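 active = inhibition averaging 50% or more, tested at 20 µM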
Each line names hits and unclear results; the compound was inactive in the other large screens (follow-up assays come after a bar, where shown); ! = a repeat was not active.

Cn1c2nc(=O)n(-c3ccccc3)c(=O)c-2nc2c1CCCC2	PfG6PD inh 81 (not shown: KLK7 zymogen act, Neddylation inh) | PfGluPho conf inactive
CC1(C)Cc2c(ccc3ccccc23)C(=O)N1	none
CC1CN(Cc2c(O)ccc3c2oc(=O)c2ccccc23)CC(C)O1 (stereo not given)	none
COc1ccc2nc(SCC(=O)NC3CCCc4ccccc43)[nH]c2c1 (stereo not given)	none
CCOC(=O)Cn1nc(/C=C/c2ccc(OC)cc2)ccc1=O	none
CC1(C(=O)Nc2ccc3ccccc3c2)CCC(=O)N1CCOc1ccccc1 (stereo not given)	none (no result: PfG6PD inh)
COc1ccc(C(=O)Nc2nnc(S(=O)(=O)N3CCOCC3)s2)cc1	PfG6PD inh 78 | PfGluPho conf 51 | Diaph ctr 10uM inactive | Diaphorase 30uM inactive
O=C1C(c2cc(=O)c3ccccc3[nH]2)=C(O)c2ccccc21	PfG6PD inh 83 | PfGluPho conf 65 | Diaph ctr 10uM 50 | Diaphorase 30uM inactive
NS(=O)(=O)c1cc2c(cc1Cl)NC(C1CC3C=CC1C3)NS2(=O)=O (stereo not given)	none
CC1CCN(S(=O)(=O)c2nnc(NC(=O)c3cccc(Cl)c3)s2)CC1	PfG6PD inh 86 | PfGluPho conf inactive
Cc1ccc2cc3cc(C(=O)NC4CCCCC4)oc3nc2c1	none (not shown: Neddylation inh)
Cc1ccc(/C=C/C(=O)N2CCc3ccccc32)o1	PfG6PD inh 85 | PfGluPho conf inactive
Cc1ccc(S(=O)(=O)/N=C2\C=C(Nc3cccc(C(=O)O)c3)C(=O)c3ccccc32)cc1	PfG6PD inh 67 | PfGluPho conf 69 | Diaph ctr 10uM 89 | Diaphorase 30uM 86
CC(C)N1CCN(S(=O)(=O)c2ccccc2)c2ccccc21	PfG6PD inh 95 | PfGluPho conf inactive
Cc1ccc(/C=C/C(=O)N2CCN(c3ncccn3)CC2)o1	PfG6PD inh 64 | PfGluPho conf inactive
Cc1nnc(SC(C)C(=O)NC2CCCc3ccccc32)n1-c1ccccc1 (stereo not given)	none
Cc1ccc2c(c1)C(CS(=O)(=O)NC1CCCC1)NC2 (stereo not given)	none (no result: PfG6PD inh, Neddylation inh, FAS-TE inh)
COc1ccc(Nc2nnc(-c3ccccc3)c3ccccc23)cc1C(=O)N1CCCCC1	none (not shown: Neddylation inh)
Nc1nc2ccc(S(=O)(=O)N3CCCCC3)cc2s1	PfG6PD inh 65 | PfGluPho conf inactive
COC1=C(Br)C(=O)c2ncccc2C1=O	PfG6PD inh 112 | PfGluPho conf 91 | Diaph ctr 10uM 73 | Diaphorase 30uM 75
CCn1c(SCC(=O)NN=Cc2c(C)nn(-c3ccccc3)c2C)nnc1-c1ccc(OC)c(OC)c1	none (no result: PfG6PD inh, Neddylation inh, FAS-TE inh)
CCCCN(C)C(=O)c1cc2cc3cc(OC)ccc3nc2o1	none (not shown: Neddylation inh)
CCOC(=O)[C@]12CCCCC/C=C\1N(CCc1ccc(Cl)cc1)C(=O)[C@H]2CC(=O)N1CCN(C(=O)c2ccco2)CC1	none (no result: PfG6PD inh, Neddylation inh, FAS-TE inh)
NC(=O)N/N=C/c1ccc(-n2nncc2-c2ccc(Cl)cc2)cc1	PfG6PD inh 77 | PfGluPho conf 50 | Diaph ctr 10uM inactive | Diaphorase 30uM inactive
COc1cc(-c2nnc3n2N=C(c2ccccc2)CS3)cc(OC)c1OC	PfG6PD inh 97.5 | PfGluPho conf 60.2 | Diaph ctr 10uM inactive | Diaphorase 30uM inactive
COc1ccc(CNC(=O)c2cc3c(=O)n4cccc(C)c4nc3n(CC3CCCO3)c2=N)cc1 (stereo not given)	none
Cc1ccc(-n2c(N)c(C(N)=O)sc2=S)cc1	PfG6PD inh 69 | PfGluPho conf inactive
COC(=O)C1=CN(Cc2ccc(OC)cc2)C=C(C(=O)OC)C1c1cc(OC)c(OC)c(OC)c1	none (not shown: KLK7 zymogen act, Neddylation inh)
CN(C)c1cccc(C(=O)Nc2cccc(F)c2)c1	PfG6PD inh 68.1 | PfGluPho conf inactive
O=C1C=C(Nc2ccccc2C(=O)O)c2ccccc2C1=O	none
COc1ccc(C(=O)Nc2cc(C)c(NC(=O)c3ccccn3)cn2)cc1	PfG6PD inh 67 | PfGluPho conf inactive
CN1C/C(=C/c2ccccc2)N2C(=O)C[C@@H](c3ccccc3)N=C12	none (no result: PfG6PD inh, Neddylation inh, FAS-TE inh)
COC(=O)c1ccccc1NC1=C/C(=N\S(=O)(=O)c2ccc(C(=O)O)cc2)c2ccccc2C1=O	PfG6PD inh 96 (no result: KLK7 zymogen act) | PfGluPho conf 86 | Diaph ctr 10uM 64 | Diaphorase 30uM 64
Cc1ccccc1-n1c(-c2ccc3ccccc3n2)n[nH]c1=S	PfG6PD inh 69 | PfGluPho conf 56 | Diaph ctr 10uM inactive | Diaphorase 30uM inactive
Cc1ccc2nc(SC(C)C(=O)NC3CCCc4ccccc43)[nH]c2c1 (stereo not given)	PfG6PD inh 76 | PfGluPho conf inactive
O=C(N/N=C/c1cccc([N+](=O)[O-])c1)c1cc2c(ccc3ccccc32)o1	none
COc1ccccc1CN1C(=O)C(Cc2ccccc2)ON=C1c1ncccc1C (stereo not given)	none (no result: PfG6PD inh)
Cc1ccccc1NC(=O)COc1ccc2c(c1)OC(C)(C)CC2=O	none
COc1ccc2[nH]cc(CCNC(=O)c3ccc4ccccc4n3)c2c1	PfG6PD inh 62 | PfGluPho conf inactive
Cc1cc(O)c(C(C)C)cc1N=Cc1ccccc1[N+](=O)[O-]	PfG6PD inh 100.9 | PfGluPho conf 65.1 | Diaph ctr 10uM inactive | Diaphorase 30uM inactive
COC(=O)[C@]12CCCCC=C1N(Cc1ccc(OC)cc1)C(=O)[C@@H]2CC(=O)NCc1ccc(C)o1	none (no result: PfG6PD inh, Neddylation inh, FAS-TE inh)
O=C(Nc1nnc(S(=O)(=O)N2CCOCC2)s1)c1ccccc1	PfG6PD inh 63 | PfGluPho conf inactive
Cn1c(=O)cc(OCCCC(=O)NCCC2=CCCCC2)c2ccccc21	none
CC1(C)CC(=O)C2=C(C1)N=C1c3ccccc3C(=O)C1C2c1ccc(Cl)cc1 (stereo not given)	PfG6PD inh 84 | PfGluPho conf inactive
Cc1ccc(S(=O)(=O)/N=C2\C=C(Nc3cccc(C(=O)O)c3)C(=O)c3ccccc32)c(C)c1	PfG6PD inh 70 | PfGluPho conf inactive
O=C(COC(=O)Cn1cnc2ccccc2c1=O)Nc1ccccc1Sc1ccc(Cl)cc1	PfG6PD inh 71 | PfGluPho conf inactive
CCOC(=O)C1(C)CCN1C(=O)c1ccc(N(C)C)cc1 (stereo not given)	none (no result: PfG6PD inh)
Cc1cc(C)n(-c2ccc(C(=O)N3CCN(S(=O)(=O)c4ccc(OC(F)(F)F)cc4)CC3)cc2)n1	none
O=S(=O)(c1ccccc1)N1CCN=C1SCc1ccccc1	PfG6PD inh 79 | PfGluPho conf inactive
C[c-]1[c-](C)[c-](C)[c-](C)[c-]1C.[Fe].c1cc2nccc(N3CCCC3)[c-]2c1 (stereo not given)	PfG6PD inh 85 | PfGluPho conf 66! | Diaph ctr 10uM inactive | Diaphorase 30uM inactive
CCOC(=O)Cc1nc(N2CCN(CCN)CC2)c2c(C)c(C(=O)OCC)sc2n1	none (no result: PfG6PD inh, Neddylation inh, FAS-TE inh)
